Assay results published in PubChem BioAssay AID1159580 (chemical genetic matrix, 2015).
Values joined by “and” are separate entries in the source; they are usually repeats but may differ in a detail not shown here. Equal values may be shown once. The whole screen tested about 5,500 compounds, of which about 2,000 (36%) were called active. About 18% were inconclusive and are not listed. No stated cut-off is given here; in the data, active means normalized growth mostly below about 0.91 (no sharp cut-off); inconclusive means no clear call, values can overlap the other calls; inactive means mostly above about 0.92. The list shows a part of the results.

Assay: chemical genetic growth profiling, strain panel (AID 1159580);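 further: tested at 20 µM; growth read once vehicle control cultures reached saturation at 30 °C; 1 = growth at the plate median or of vehicle wells; lower values mean less growth of the strain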
Conditions: growth OD

Measured: normalized growth

CC(C)C(=O)Nc1ccc([N+](=O)[O-])c(C(F)(F)F)c1
inactive: S. cerevisiae deletion strains, locus YKL009W, strain mrt4, active compounds read low 0.984 | S. cerevisiae deletion strains, locus YKL068W, active compounds read low 0.984 | S. cerevisiae deletion strains, locus YKL085W, strain MDH1 (second series), active compounds read low 0.987 | S. cerevisiae deletion strains, locus YKL085W, strain MDH1, active compounds read low 0.987 | S. cerevisiae deletion strains, locus YKL160W, strain elf1, active compounds read low 1 | S. cerevisiae deletion strains, locus YKL190W, strain CNB1, active compounds read low 0.992 | S. cerevisiae deletion strains, locus YKR026C, strain gcn3, active compounds read low 1.01 | S. cerevisiae deletion strains, locus YKR091W, strain srl3, active compounds read low 1.01 | S. cerevisiae deletion strains, locus YLL001W, strain dnm1, active compounds read low 1.03 | S. cerevisiae deletion strains, locus YLL026W, active compounds read low 1.02 | S. cerevisiae deletion strains, locus YLL041C, strain sdh2, active compounds read low 1.01 | S. cerevisiae deletion strains, locus YLR027C, strain aat2, active compounds read low 1.02 | S. cerevisiae deletion strains, locus YLR039C, strain RIC1, active compounds read low 0.826 | S. cerevisiae deletion strains, locus YLR058C, strain SHM2, active compounds read low 0.99 | S. cerevisiae deletion strains, locus YLR102C, strain apc9, active compounds read low 0.968 | S. cerevisiae deletion strains, locus YLR113W, strain HOG1, active compounds read low 0.93 | S. cerevisiae deletion strains, locus YLR221C, strain rsa3, active compounds read low 1.04 | S. cerevisiae deletion strains, locus YLR258W, strain gsy2, active compounds read low 1.02 | S. cerevisiae deletion strains, locus YLR262C, strain YPT6 (second series), active compounds read low 1.01 | S. cerevisiae deletion strains, locus YLR262C, strain YPT6, active compounds read low 0.899 | S. cerevisiae deletion strains, locus YLR268W, strain sec22, active compounds read low 0.96 | S. cerevisiae deletion strains, locus YLR320W, strain mms22, active compounds read low 1.03 | S. cerevisiae deletion strains, locus YLR330W, strain CHS5, active compounds read low 0.987 | S. cerevisiae deletion strains, locus YLR342W, strain FKS1 (second series), active compounds read low 0.96 | S. cerevisiae deletion strains, locus YLR342W, strain FKS1, active compounds read low 1.01 | S. cerevisiae deletion strains, locus YLR357W, strain rsc2, active compounds read low 1.09 | S. cerevisiae deletion strains, locus YLR370C, strain arc18, active compounds read low 1.03 | S. cerevisiae deletion strains, locus YLR371W, strain rom2, active compounds read low 0.974 | S. cerevisiae deletion strains, locus YLR384C, strain iki3, active compounds read low 1.03 | S. cerevisiae deletion strains, locus YLR418C, strain cdc73, active compounds read low 0.896 | S. cerevisiae deletion strains, locus YML016C, strain PPZ1, active compounds read low 0.981 | S. cerevisiae deletion strains, locus YML032C, strain rad52, active compounds read low 0.974 | S. cerevisiae deletion strains, locus YML120C, strain ndi1, active compounds read low 1.01 | S. cerevisiae deletion strains, locus YML124C, strain tub3, active compounds read low 0.972 | S. cerevisiae deletion strains, locus YMR058W, strain fet3, active compounds read low 1.03 | S. cerevisiae deletion strains, locus YMR078C, strain ctf18, active compounds read low 0.976 | S. cerevisiae deletion strains, locus YMR125W, strain sto1, active compounds read low 1.03 | S. cerevisiae deletion strains, locus YMR129W, active compounds read low 1.02 | S. cerevisiae deletion strains, locus YMR205C, strain PFK2, active compounds read low 1.02 | S. cerevisiae deletion strains, locus YMR223W, strain ubp8, active compounds read low 0.982 | S. cerevisiae deletion strains, locus YMR231W, strain pep5, active compounds read low 1.03 | S. cerevisiae deletion strains, locus YMR263W, strain SAP30, active compounds read low 0.982 and 1 | S. cerevisiae deletion strains, locus YMR307W, strain GAS1, active compounds read low 0.832 | S. cerevisiae deletion strains, locus YNL067W, strain RPL9B, active compounds read low 0.99 | S. cerevisiae deletion strains, locus YNL071W, strain lat1, active compounds read low 1.02 | S. cerevisiae deletion strains, locus YNL128W, strain TEP1, active compounds read low 1.01 | S. cerevisiae deletion strains, locus YNL153C, strain GIM3, active compounds read low 0.99 and 0.977 | S. cerevisiae deletion strains, locus YNL175C, strain NOP13, active compounds read low 0.977 | S. cerevisiae deletion strains, locus YNL183C, strain NPR1, active compounds read low 0.91 | S. cerevisiae deletion strains, locus YNL197C, strain WHI3, active compounds read low 0.968 | S. cerevisiae deletion strains, locus YNL209W, strain ssb2, active compounds read low 1.01 | S. cerevisiae deletion strains, locus YNL224C, strain SQS1, active compounds read low 0.96 | S. cerevisiae deletion strains, locus YNL233W, strain BNI4, active compounds read low 0.955 | S. cerevisiae deletion strains, locus YNL248C, strain rpa49, active compounds read low 1.06 | S. cerevisiae deletion strains, locus YNL250W, strain rad50, active compounds read low 0.989 | S. cerevisiae deletion strains, locus YNL271C, strain bni1, active compounds read low 0.975 | S. cerevisiae deletion strains, locus YNL298W, strain CLA4, active compounds read low 0.978 | S. cerevisiae deletion strains, locus YNL307C, strain MCK1, active compounds read low 0.958 | S. cerevisiae deletion strains, locus YNL322C, strain KRE1 (second series), active compounds read low 1.02 | S. cerevisiae deletion strains, locus YNL322C, strain KRE1, active compounds read low 0.997 and 1.04 | S. cerevisiae deletion strains, locus YNR049C, strain mso1, active compounds read low 1.02 | S. cerevisiae deletion strains, locus YNR052C, strain pop2, active compounds read low 0.978 | S. cerevisiae deletion strains, locus YOL006C, strain TOP1, active compounds read low 0.851 | S. cerevisiae deletion strains, locus YOL012C, strain htz1 1.09 | S. cerevisiae deletion strains, locus YOL147C, strain pex11, active compounds read low 0.978 | S. cerevisiae deletion strains, locus YOR001W, strain rrp6, active compounds read low 1.05 | S. cerevisiae deletion strains, locus YOR061W, strain CKA2, active compounds read low 0.987 | S. cerevisiae deletion strains, locus YOR069W, strain VPS5, active compounds read low 0.99 | S. cerevisiae deletion strains, locus YOR070C, strain gyp1, active compounds read low 1 | S. cerevisiae deletion strains, locus YOR080W, strain dia2, active compounds read low 1.03 | S. cerevisiae deletion strains, locus YOR083W, strain WHI5 (second series), active compounds read low 0.9 | S. cerevisiae deletion strains, locus YOR083W, strain WHI5, active compounds read low 0.999 | S. cerevisiae deletion strains, locus YOR106W, strain vam3, active compounds read low 1.04 | S. cerevisiae deletion strains, locus YOR136W, strain idh2, active compounds read low 0.981 | S. cerevisiae deletion strains, locus YOR144C, strain elg1, active compounds read low 0.966 | S. cerevisiae deletion strains, locus YOR184W, strain ser1, active compounds read low 0.939 | S. cerevisiae deletion strains, locus YOR231W, strain MKK1, active compounds read low 0.952 | S. cerevisiae deletion strains, locus YOR265W, strain rbl2, active compounds read low 1 | S. cerevisiae deletion strains, locus YOR270C, strain vph1, active compounds read low 1.03 | S. cerevisiae deletion strains, locus YOR290C, strain snf2, active compounds read low 1.02 | S. cerevisiae deletion strains, locus YOR316C, strain cot1, active compounds read low 0.977 | S. cerevisiae deletion strains, locus YPL051W, strain arl3, active compounds read low 1 | S. cerevisiae deletion strains, locus YPL055C, strain LGE1, active compounds read low 0.953 and 1.01 | S. cerevisiae deletion strains, locus YPL078C, strain atp4, active compounds read low 1 | S. cerevisiae deletion strains, locus YPL106C, strain sse1, active compounds read low 1.01 | S. cerevisiae deletion strains, locus YPL240C, strain hsp82, active compounds read low 1 | S. cerevisiae deletion strains, locus YPL241C, strain CIN2, active compounds read low 0.985 and 1 | S. cerevisiae deletion strains, locus YPL256C, strain CLN2, active compounds read low 0.991 | S. cerevisiae deletion strains, locus YPR119W, strain clb2, active compounds read low 0.973 | S. cerevisiae deletion strains, locus YPR141C, strain kar3, active compounds read low 0.98 | S. cerevisiae deletion strains, locus YPR163C, strain tif3, active compounds read low 0.987 | S. cerevisiae deletion strains, locus YPR167C, strain met16, active compounds read low 0.984 | S. cerevisiae deletion strains, strain wtn01, active compounds read low 0.954 | S. cerevisiae strains, strain wild type, active compounds read low 0.986
active: S. cerevisiae deletion strains, locus YKR001C, strain vps1, active compounds read low 0.837
